± gives the standard deviation.
Columns and labels:
Experiment in all cases: peptide microarray binding signal (635 nm), min-max normalized on array (fraction of array maximum); higher = stronger binding
[1] = molecular target: T1, HaloTag-ATRX ADD domain (163-292)
T1 chain: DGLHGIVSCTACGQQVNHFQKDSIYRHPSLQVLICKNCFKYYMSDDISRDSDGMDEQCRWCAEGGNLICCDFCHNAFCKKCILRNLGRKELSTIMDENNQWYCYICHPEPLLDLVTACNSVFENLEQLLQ
Method in brief: (§1)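 Binding signal is the mean intensity of triplicate spots, min-max scaled within each library. Histone 13-mer peptide–cellulose conjugates were spotted in triplicate on nitrocellulose with a Cy3 tracer and blocked overnight at 4°C. Probing lasted 1 h at 4°C, either with biotin-labelled HaloTag reader fusions (10 nM to 1 μM) and streptavidin-Alexa Fluor 647 or with rabbit histone antibodies (1:10,000 to 1:2,000) and anti-rabbit Alexa 647. An Axon GenePix 4000B read signal at 635 nm and misprints at 532 nm.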

[2] = molecular target: HaloTag-ING2 PHD (mouse Ing2 200-280)
Method in brief: as §1

[3] = molecular target: anti-H3K4me3 antibody ab8580
Method in brief: as §1

[4] = molecular target: anti-H3K9me3 antibody ab8898
Method in brief: as §1

[5] = peptide region: H3 73-85, peptide modifications: H3T80ph, binder concentration: 1:2,000 dilution
[6] = peptide region: H3 73-85, peptide modifications: H3T80ph, binder concentration: 1:10,000 dilution
[7] = peptide region: H3 112-124, peptide modifications: H3K115ac H3K122me2, binder concentration: 1:2,000 dilution
[8] = peptide region: H3 112-124, peptide modifications: H3K115ac H3K122me2, binder concentration: 1:10,000 dilution
[9] = peptide region: H3 112-124, peptide modifications: H3K115ac H3K122ac, binder concentration: 1:2,000 dilution
[10] = peptide region: H3 112-124, peptide modifications: H3K115ac H3K122ac, binder concentration: 1:10,000 dilution
[11] = peptide region: H3 112-124, peptide modifications: H3K115ac H3K122me3, binder concentration: 1:2,000 dilution
[12] = peptide region: H3 112-124, peptide modifications: H3K115ac H3K122me3, binder concentration: 1:10,000 dilution
[13] = peptide region: H3 112-124, peptide modifications: H3K115ac H3R116cit, binder concentration: 1:2,000 dilution
[14] = peptide region: H3 112-124, peptide modifications: H3K115ac H3R116cit, binder concentration: 1:10,000 dilution

Binder: EIAQDFKTDLRFQ [H3 73-85 E I A Q D F K Tph D L R F Q]
- peptide microarray binding signal ([1]; peptide region: H3 73-85, peptide modifications: H3T80ph, binder concentration: 50 nM): 0.00129 ± 3.8e-05
- peptide microarray binding signal ([1]; peptide region: H3 73-85, peptide modifications: H3T80ph, binder concentration: 500 nM): 0.00386 ± 0.00022
- peptide microarray binding signal ([2]; peptide region: H3 73-85, peptide modifications: H3T80ph, binder concentration: 10 nM): 0.00406 ± 0.00014
- peptide microarray binding signal ([2]; peptide region: H3 73-85, peptide modifications: H3T80ph, binder concentration: 100 nM): 0.000921
- peptide microarray binding signal [3, 5]: 0.000547 ± 3.5e-05
- peptide microarray binding signal [3, 6]: 0.000685 ± 7.2e-06
- peptide microarray binding signal [4, 5]: 0.00186 ± 2e-05
- peptide microarray binding signal [4, 6]: 0.00127 ± 4.6e-05

Binder: IHAKRVTIMPKDI [H3 112-124 I H A Kac R V T I M P Kme2 D I]
- peptide microarray binding signal ([1]; peptide region: H3 112-124, peptide modifications: H3K115ac H3K122me2, binder concentration: 50 nM): 0.00668 ± 0.00012
- peptide microarray binding signal ([1]; peptide region: H3 112-124, peptide modifications: H3K115ac H3K122me2, binder concentration: 500 nM): 0.0132 ± 0.00064
- peptide microarray binding signal ([2]; peptide region: H3 112-124, peptide modifications: H3K115ac H3K122me2, binder concentration: 10 nM): 0.0198 ± 0.004
- peptide microarray binding signal ([2]; peptide region: H3 112-124, peptide modifications: H3K115ac H3K122me2, binder concentration: 100 nM): 0.0271 ± 0.0018
- peptide microarray binding signal [3, 7]: 0.00159 ± 0.00013
- peptide microarray binding signal [3, 8]: 0.00211 ± 5.8e-05
- peptide microarray binding signal [4, 7]: 0.00169 ± 0.00021
- peptide microarray binding signal [4, 8]: 0.00133 ± 4e-05

Binder: IHAKRVTIMPKDI [H3 112-124 I H A Kac R V T I M P Kac D I]
- peptide microarray binding signal ([1]; peptide region: H3 112-124, peptide modifications: H3K115ac H3K122ac, binder concentration: 50 nM): 0.00947 ± 0.0003
- peptide microarray binding signal ([1]; peptide region: H3 112-124, peptide modifications: H3K115ac H3K122ac, binder concentration: 500 nM): 0.0259 ± 0.00095
- peptide microarray binding signal ([2]; peptide region: H3 112-124, peptide modifications: H3K115ac H3K122ac, binder concentration: 10 nM): 0.0323 ± 0.0014
- peptide microarray binding signal ([2]; peptide region: H3 112-124, peptide modifications: H3K115ac H3K122ac, binder concentration: 100 nM): 0.0605 ± 0.013
- peptide microarray binding signal [3, 9]: 0.00336 ± 0.0003
- peptide microarray binding signal [3, 10]: 0.00417 ± 0.0002
- peptide microarray binding signal [4, 9]: 0.00288 ± 0.00013
- peptide microarray binding signal [4, 10]: 0.00242 ± 9.5e-05

Binder: IHAKRVTIMPKDI [H3 112-124 I H A Kac R V T I M P Kme3 D I]
- peptide microarray binding signal ([1]; peptide region: H3 112-124, peptide modifications: H3K115ac H3K122me3, binder concentration: 50 nM): 0.0118 ± 0.00049
- peptide microarray binding signal ([1]; peptide region: H3 112-124, peptide modifications: H3K115ac H3K122me3, binder concentration: 500 nM): 0.027 ± 0.0019
- peptide microarray binding signal ([2]; peptide region: H3 112-124, peptide modifications: H3K115ac H3K122me3, binder concentration: 10 nM): 0.04 ± 0.0046
- peptide microarray binding signal ([2]; peptide region: H3 112-124, peptide modifications: H3K115ac H3K122me3, binder concentration: 100 nM): 0.0592 ± 0.018
- peptide microarray binding signal [3, 11]: 0.00634 ± 0.00027
- peptide microarray binding signal [3, 12]: 0.00679 ± 0.00065
- peptide microarray binding signal [4, 11]: 0.0228 ± 0.0018
- peptide microarray binding signal [4, 12]: 0.0104 ± 0.00089

Binder: IHAKRVTIMPKDI [H3 112-124 I H A Kac Rcit V T I M P K D I]
- peptide microarray binding signal ([1]; peptide region: H3 112-124, peptide modifications: H3K115ac H3R116cit, binder concentration: 50 nM): 0.00668 ± 0.00021
- peptide microarray binding signal ([1]; peptide region: H3 112-124, peptide modifications: H3K115ac H3R116cit, binder concentration: 500 nM): 0.0105 ± 0.00017
- peptide microarray binding signal ([2]; peptide region: H3 112-124, peptide modifications: H3K115ac H3R116cit, binder concentration: 10 nM): 0.0109 ± 0.00031
- peptide microarray binding signal ([2]; peptide region: H3 112-124, peptide modifications: H3K115ac H3R116cit, binder concentration: 100 nM): 0.016 ± 0.00067
- peptide microarray binding signal [3, 13]: 0.00179 ± 5.5e-05
- peptide microarray binding signal [3, 14]: 0.00211 ± 3.4e-05
- peptide microarray binding signal [4, 13]: 0.00154 ± 1.8e-05
- peptide microarray binding signal [4, 14]: 0.00127 ± 1.3e-05

— the supplement of paper PMC4022240
